According to PubChem BioAssay AID431 (Sanford-Burnham Center for Chemical Genomics, 2006):
Among all 63,000 compounds or so, about 1,100 (1.7%) were called active. The sample as a whole holds a higher share of actives than the screen did. Potency and affinity values are given separately. Unmarked numbers belong to inactive results.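 The calls were made as follows: active = compounds whose percent cytotoxicity in the single-dose primary screen, scaled between solvent and toxic-drug controls, exceeds 50; inactive = the rest.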

Assay: cytotoxicity in KRAS-transformed pancreatic duct cells, primary screen, cell-based, fluorescence, HTS (AID 431);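 also: 0% = DMSO solvent wells and 100% = doxorubicin-treated wells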
Conditions: HPDE-C7K KRASV12 cells, Alamar Blue viability, 48 h; at 10 µM; hits give high values

Going from `CCC(C)(C)NC(=O)C(c1cccn1C)N(C(=O)Cn1nnc2ccccc21)c1ccc(OC)cc1` (centres undefined) to `CCn1c2ccccc2c2cc(NC(=O)CSc3nnnn3-c3ccccc3)ccc21`, the cytotoxicity falls from 41.6% to 5.6%.

First: COc1ccc2c(c1)OC(O)(C(F)(F)F)CC2=O (centres undefined)
Second: O=C1CC(O)(C(F)F)Oc2ccc3ccccc3c21 (centres undefined)
The cytotoxicity of the first is lower: -1.5% for the first, -1.2% for the second.

Going from `COc1ccc(NC(=O)c2ccc(-n3nc(C)c[n+]3[O-])cc2)cc1` to `CCn1c(SCC(=O)Nc2ccc(S(N)(=O)=O)cc2)nnc1-c1cccc(OC)c1`, the cytotoxicity rises from -7.1% to 6.1%.

First: N#Cc1c2n(cnc1=O)CCCCC2
Second: O=[n+]1c2c(n([O-])c3cc(F)ccc31)CCCC2
The cytotoxicity of the first is lower: 0% for the first, 0.3% for the second.

Going from `Nc1ccc(-n2c(N)c(C(=O)NCc3ccc4c(c3)OCO4)c3nc4ccccc4nc32)cc1` to `Nc1c(C(=O)NCCN2CCOCC2)c2nc3ccccc3nc2n1-c1ccc2c(c1)OCO2`, the cytotoxicity falls from 35.9% to -10.7%.

Going from `Nc1c(C(=O)NCCN2CCOCC2)c2nc3ccccc3nc2n1CCc1ccccc1` to `Nc1c(C(=O)NCCN2CCOCC2)c2nc3ccccc3nc2n1CCc1ccccc1F`, the cytotoxicity falls from 18.1% to 7.5%.

Compared with `CC1CN(c2nnnn2-c2ccccc2)CC(C)O1` (centres undefined), `Cc1nn(-c2ccccc2)c(C)c1C(=O)OCC(=O)Nc1ccc2c(c1)OCO2` is higher in cytotoxicity: -6.4% for the first, -6.3% for the second.

First: Cc1ccc(NC(=O)CSc2nnc(COc3ccc(C#N)cc3)n2-c2ccccc2)cc1C
Second: COc1ccc(NC(=O)CSc2nnc(-c3ccccc3C)n2N)cc1OC
The cytotoxicity of the first is lower: -3.3% for the first, -2.1% for the second.

First: Cc1ccc(S(=O)(=O)/C(C#N)=C/c2c(N3CCN(C)CC3)nc3ccccn3c2=O)cc1
Second: CN1CCN(Cc2cc(COCc3ccccc3)c3cccnc3c2O)CC1
The cytotoxicity of the first is lower: -0.5% for the first, 4.8% for the second.

First: O=C(O)CSCCC(=O)Nc1ccc(F)cc1
Second: CCOc1ccccc1NC(=O)N1CCCC1C(=O)Nc1ccc(NC(C)=O)cc1 (centres undefined)
The cytotoxicity of the first is lower: -3.7% for the first, -3.3% for the second.

Compared with `CCOC(=O)Cn1c(CN2CC(C)OC(C)C2)nc2c1c(=O)n(C)c(=O)n2C` (centres undefined), `Cc1ccc(CNc2nc3c([nH]2)c(=O)n(C)c(=O)n3C)cc1` is lower in cytotoxicity: -2.5% for the first, -19.3% for the second.

First: CCOC(=O)N1CCN(C(=O)C2COc3ccccc3O2)CC1 (centres undefined)
Second: CCOC(=O)C1CCN(Cc2ccc(O)c3ncccc23)CC1
The cytotoxicity of the first is higher: 11.8% for the first, -4.5% for the second.

Compared with `O=C(O)C1CCCCC1C(=O)Nc1ccc(Cl)cc1Cl` (centres undefined), `CCOC(=O)C1CCN(c2ncnc3c2oc2ccc(Cl)cc23)CC1` is higher in cytotoxicity: -0.5% for the first, 6.4% for the second.

First: CCCOC(=O)CCCCC1SCC(NC(=O)OC)C1NC(=O)OC (centres undefined)
Second: CCOC(=O)Cn1c(=O)oc2cc(S(=O)(=O)Nc3cc(Cl)ccc3OC)ccc21
The cytotoxicity of the first is higher: 5.4% for the first, 0.7% for the second.

Compared with `COc1cc2c3c(c1)C1(C(=O)N3C(C)(C)C=C2C)C(C#N)=C(N)Oc2cc(O)ccc21` (centres undefined), `CC1=CC(C)(C)N2C(=O)C3(C(C#N)=C(N)Oc4cc(C)oc(=O)c43)c3cccc1c32` (centres undefined) is higher in cytotoxicity: -21.4% for the first, -4.3% for the second.

Compared with `Cn1c(SCC2CCCO2)nnc1-c1ccncc1` (centres undefined), `CCn1c(SCC(=O)Nc2ccc3c(c2)OCCO3)nnc1-c1ccco1` is higher in cytotoxicity: -3.1% for the first, 5.8% for the second.

Going from `Cc1onc(-c2ccccc2)c1C(=O)OCC(=O)Nc1ccc2c(c1)OCO2` to `CC1(C)Cc2ccccc2-c2nnc(SCC(=O)Nc3ccc4c(c3)OCO4)n21`, the cytotoxicity rises from 1.3% to 4.9%.

First: O=C(C1CCN(S(=O)(=O)c2cccnc2)CC1)N1CCN(C2CCCC2)CC1
Second: O=C(CSc1nnc(-c2ccc(S(=O)(=O)N3CCCC3)cc2)o1)NCc1ccco1
The cytotoxicity of the first is higher: -8.1% for the first, -15.4% for the second.

Compared with `Cc1ccc(C(CC(=O)N2CCCC2)c2ccccc2)c(O)c1C` (centres undefined), `CCn1c2ccccc2c2cc(NC(=O)N3CCOCC3)ccc21` is higher in cytotoxicity: -9.2% for the first, -7.1% for the second.

First: COc1ccccc1CNc1ncnc2nc[nH]c12
Second: Oc1ccc(CNc2ccccc2)c2cccnc12
The cytotoxicity of the first is lower: 4.5% for the first, 44.4% for the second.

First: Oc1ccc(CN2CCN(Cc3ccccc3)CC2)c2cccnc12
Second: Oc1ccc(CN2CCCc3ccccc32)c2cccnc12
The cytotoxicity of the first is lower: 6.1% for the first, 36.7% for the second.

Going from `Oc1ccc(CNc2ccccc2F)c2cccnc12` to `CCn1c2ccccc2c2cc(CN3CCN(C(=O)c4ccco4)CC3)ccc21`, the cytotoxicity falls from 5.5% to -16%.

Going from `CCOc1ccc(OCC)c(NC(=O)CN(c2ccc(C)cc2)S(=O)(=O)c2c(C)noc2C)c1` to `COc1ccc(-c2noc(CN(C)S(=O)(=O)c3ccc(Cl)cc3)n2)cc1OC`, the cytotoxicity rises from -6.3% to 27.5%.

Going from `COC(=O)c1[nH]c2ccc(C)cc2c1NS(=O)(=O)c1ccc(F)c(C)c1` to `COc1cc(C(=O)N2CCN(c3ccc(C)cc3C)CC2)cc(OC)c1OC`, the cytotoxicity rises from 10.9% to 28.6%.

Compared with `CCCn1c(SCC(=O)NC(C)(C)C)nnc1C(C)C`, `C=CCn1c(SCC(=O)Nc2ccc(N(C)C)cc2)nnc1-c1cccc(C)c1` is higher in cytotoxicity: -5.9% for the first, 33% for the second.

First: COc1cccc(OC)c1C(=O)Nn1c(C2CCC2)nc2ccccc2c1=O
Second: COc1cc(OC)cc(C(=O)NCc2n[nH]c(=S)n2-c2ccccc2)c1
The cytotoxicity of the first is lower: -10.3% for the first, -3.1% for the second.

Compared with `O=C(CN1C(=O)CCS(=O)(=O)c2ccccc21)Nc1cccc(Cl)c1`, `CCn1c(SCC(=O)Nc2ccc3c(c2)c2ccccc2n3CC)nnc1-c1cnccn1` is higher in cytotoxicity: 2.5% for the first, 12.2% for the second.

Compared with `Cc1ccc(-c2c(C)c(-c3ccc(F)cc3)nc(N)c2C#N)o1`, `COc1ccc(Cl)cc1S(=O)(=O)N1CCN(C(=O)c2cc(OC)c(OC)c(OC)c2)CC1` is lower in cytotoxicity: 19.3% for the first, -3.4% for the second.

For `O=C1CC(O)(C(F)(F)F)Oc2c1ccc1ccccc21` (centres undefined), the cytotoxicity was 88.6% (active).
In the case of `CC1=CC(C)(C)N2C(=O)C3(C(C#N)=C(N)Oc4cc(O)ccc43)c3cccc1c32` (centres undefined), the cytotoxicity is reported as 74.3% (active).
With `O=C(COC(=O)c1c2c(nc3ccccc13)CCCC2)Nc1ccc2c(c1)OCO2` the cytotoxicity was 53.6% (active).
With `Oc1ccc(CNc2ccc(F)cc2)c2cccnc12` the cytotoxicity was 53.3% (active).
With `COc1cc(C(=O)N2CCN(c3cc(Cl)ccc3Cl)CC2)cc(OC)c1OC` the cytotoxicity was 65.3% (active).
For `CCn1c2ccccc2c2cc(NC(=O)CSc3nnc(-c4ccccc4OC)n3N)ccc21`, the cytotoxicity was 66% (active).
For `CCn1c(SCC(=O)Nc2ccc3c(c2)c2ccccc2n3CC)nnc1-c1ccco1`, the cytotoxicity was 57.1% (active).
In the case of `CCn1c2ccccc2c2cc(NC(=O)c3ccco3)ccc21`, the cytotoxicity is reported as 66.2% (active).
